From PubChem BioAssay (Tox21)
“And” between values parts separate entries of the source, which are not always exact repeats. Equal values may be shown once. Records with an inconclusive call do not appear. Where a structure was tested more than once in an assay, its records may differ in their call. The source made the active and inactive calls. Unless noted, calls follow the shape of the dose curve; as a rule, active = well fitted curve in the direction sought with a large enough effect in the repeat runs; inconclusive = weak or mixed curves; inactive = no such curve, though single readings can be large; an effect the other way counts as inactive or inconclusive.

Experiments:
[1] = A CellTox Green Cytotoxicity Assay to monitor cytotoxicity in HepG2 cells - 8 hour (AID 1224890); also: nearly all actives have a fitted effect of over 45% in size; also: potency is read from the fitted curve at half-maximal effect
Summary of the method: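 Real-time, homogeneous cytotoxicity readout: dead-cell DNA staining by CellTox Green in HepG2 monolayers, fluorescence measured at timed intervals up to 40 h of continuous compound exposure.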

[2] = qHTS assay to identify small molecule antagonists of the estrogen receptor alpha (ER-alpha) signaling pathway using the BG1 cell line in the presence of 0.1 nM 17-beta-estradiol - cell viability counter screen (AID 1259241); also: nearly all actives have a fitted effect of over 40% in size
Summary of the method: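 Following 5 days in phenol red-free medium with charcoal-stripped serum, VM7Luc4E2 cells received test compounds alongside 0.1 nM 17beta-estradiol (final) at 37C for 22 hr. Live cells were then quantified via protease-substrate fluorescence.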

[3] = qHTS assay to identify small molecule antagonists of the androgen receptor (AR) signaling pathway using the MDA cell line in the presence of 0.5 nM R1881 - cell viability counter screen (AID 1259242); also: nearly all actives have a fitted effect of over 45% in size
Summary of the method: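 Cytotoxicity toward MDA-kb2 cells is measured by CellTiter-Fluor live-cell protease fluorescence after 16 hr compound exposure at 37C in the presence of 0.5 nM R1881 stimulator.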

[4] = biological target: Estrogen receptor (Homo sapiens) (UniProt P03372); assay: qHTS assay to identify small molecule antagonists of the estrogen receptor alpha (ER-alpha) signaling pathway using the BG1 cell line in the presence of 0.1 nM 17-beta-estradiol (AID 1259244); also: nearly all actives have a fitted effect of over 50% in size
Summary of the method: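 After 5 days in hormone-depleted medium (charcoal-stripped serum, no phenol red), VM7Luc4E2 cells were seeded, incubated 24 h, then co-treated with compound and 0.1 nM (final) estradiol for 22 h before luminescence detection.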

[5] = qHTS assay to identify small molecule phospholipidosis (PLD) inducers (AID 1259344; active = well fitted curve in the direction sought with a large enough effect; an effect the other way counts as inactive or inconclusive)
Summary of the method: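 HepG2 cells on collagen I, attached 4 h at 37 C, were co-treated with compound and LipidTOX Red dye for 24 h at 37 C, then fixed with paraformaldehyde plus Hoechst 33342 and imaged by high-content microscopy for phospholipid accumulation.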

[6] = qHTS assay to identify small molecule HDAC inhibitors (AID 1259364); also: nearly all actives have a fitted effect of over 45% in size; also: potency is read from the fitted curve at half-maximal effect
Summary of the method: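 Homogeneous cell-based luminescent assay of endogenous class I/II HDAC activity; HCT-116 cells, 2 h compound exposure, 30 min HDAC-Glo development at RT.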

[7] = qHTS assay to identify small molecule HDAC inhibitors - cell viability counter screen (AID 1259365); also: series mostly up to about 92 µM; nearly all actives have a fitted effect of over 50% in size
Summary of the method: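 HCT-116 wild-type, overnight attachment; 2hr drug exposure, 37C; CellTiter-Glo luminescent ATP readout after 30min RT.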

[8] = qHTS assay to identify small molecule agonists of the sonic hedgehog signaling (Shh) pathway - cell viability counter screen (AID 1259366); also: nearly all actives have a fitted effect of over 50% in size
Summary of the method: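 Compounds in DMSO were pin-transferred onto 3T3 Gli1-Luc cells that had settled 4hr; plates then stood 24hr at 37C and 5% CO2. One hour before the end, CellTiter-Fluor was added and fluorescence recorded.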

[9] = qHTS assay to identify small molecule antagonists of the sonic hedgehog signaling (Shh) pathway - cell viability counter screen (AID 1259367); also: nearly all actives have a fitted effect of over 55% in size
Summary of the method: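 NIH/3T3-derived Gli1-Luc reporter cells (2,000 per well) rested 4 hr at 37 C, then received DMSO compounds plus conditioned medium. After 23 hr of treatment, CellTiter-Fluor was added for 1 hr at 37C and fluorescence read.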

[10] = qHTS assay to identify small molecule agonists of the sonic hedgehog signaling (Shh) pathway (AID 1259368; calls by dose curve;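 also: NIH/3T3-derived 3T3Gli1-Luc cells carrying a stable Gli1-driven firefly luciferase reporter; series mostly up to about 92 µM; nearly all actives have a fitted effect of over 15% in size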)
Summary of the method: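 Steps: seed 3T3 Gli1-Luc cells, incubate 4 hr at 37 C, pin-transfer compounds in DMSO alongside a positive control, incubate 24 hr, add luciferase detection reagent, wait 30 min at room temperature, read luminescence.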

[11] = qHTS assay to identify small molecule agonists of the androgen receptor (AR) signaling pathway in the presence of an antagonist - cell viability counter screen (AID 1259379);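 also: MDA-kb2 human breast cancer cells carrying an MMTV luciferase reporter; series mostly up to about 92 µM; nearly all actives have a fitted effect of over 25% in size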
Summary of the method: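 Fluorescence from CellTiter-Fluor, added after 15 hr and read 1 hr later, gave cell viability. Cells were MDA-kb2 exposed to compounds (15 concentrations) in the presence of 3.0uM nilutamide at 37C, 0% CO2.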

[12] = qHTS assay to identify small molecule agonists of the estrogen receptor beta (ER-beta) signaling pathway - cell viability counter screen (AID 1259380); also: nearly all actives have a fitted effect of over 30% in size; also: potency is read from the fitted curve at half-maximal effect
Summary of the method: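 Same-well viability counter screen. Cells: ER-beta-UAS-bla HEK293T, plated 6 hr before compound, in 2% charcoal-stripped FBS. Compound exposure 16 hr, 37C; viability by CellTiter-Glo luminescence after 30 min at room temperature.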

[13] = qHTS assay to identify small molecule antagonists of the estrogen receptor beta (ER-beta) signaling pathway - cell viability counter screen (AID 1259382); also: nearly all actives have a fitted effect of over 55% in size; also: potency is read from the fitted curve at half-maximal effect
Summary of the method: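 Following a 6 hr plating period, HEK293T cells carrying a UAS-driven beta-lactamase reporter under ER-beta control received compounds and 1nM E2 (final). After 16 hr at 37C and 2 hr substrate loading, CellTiter-Glo luminescence indicated viability.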

[14] = biological target: Estrogen receptor (Homo sapiens) (UniProt P03372); assay: qHTS assay to identify small molecule agonists of the estrogen receptor alpha (ER-alpha) signaling pathway in the presence of an antagonist (AID 1259383; calls by dose curve; also: nearly all actives have a fitted effect of over 15% in size; also: potency is read from the fitted curve at half-maximal effect; as to activation: top concentration of the series differs between compounds)
Summary of the method: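 Cells are hormone-deprived for 5 days (charcoal-stripped FBS, no phenol red), plated for 24hr, spiked with 10.0nM ICI-182,780, then dosed at 15 concentrations. After 22hr at 37C, ONE-Glo luminescence reports ERE-luciferase activity.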

[15] = qHTS assay to identify small molecule agonists or antagonists of the thyroid stimulating hormone receptor (TSHR) signaling pathway - wild type cell line counter screen (AID 1259384; calls by dose curve)
Summary of the method: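 Wild-type HEK293 cells were plated 18 h at 37 C/5% CO2, pin-dosed with compound plus Ro20-1724 medium, held 30 min at room temperature, then given cAMP-d2 and anti-cAMP-cryptate; fluorescence was read after 1 h. Fifteen concentrations, triplicate.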

[16] = biological target: Androgen receptor (Homo sapiens) (UniProt P10275); assay: qHTS assay to identify small molecule antagonists of the androgen receptor (AR) signaling pathway using the MDA cell line in the presence of 0.5 nM R1881 (AID 1259243); also: nearly all actives have a fitted effect of over 50% in size
Summary of the method: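 Steps: seed MDA-kb2 cells, incubate 5 hr at 37C; pin-transfer compounds in DMSO; add R1881 to 0.5 nM final; incubate 16 hr; add ONE-Glo, wait 30 min at room temperature; read luminescence.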

[17] = qHTS assay to identify small molecule antagonists of the sonic hedgehog signaling (Shh) pathway (AID 1259369; calls by dose curve; also: nearly all actives have a fitted effect of over 45% in size; also: potency is read from the fitted curve at half-maximal effect)
Summary of the method: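 Inhibition of Shh signalling is measured as reduced Gli1-response-element firefly luciferase output in an NIH/3T3-derived stable reporter clone stimulated with conditioned medium for 24hr.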

[18] = biological target: Androgen receptor (Homo sapiens) (UniProt P10275); assay: qHTS assay to identify small molecule agonists of the androgen receptor (AR) signaling pathway in the presence of an antagonist (AID 1259381; calls by dose curve; also: nearly all actives have a fitted effect of over 15% in size; also: potency is read from the fitted curve at half-maximal effect)
Summary of the method: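 Cells are MDA-kb2 (human breast carcinoma, MMTV-luc, AR/GR responsive). Nilutamide is present at 3.0uM final throughout; compounds are added at 15 concentrations and incubated 16hr at 37C before ONE-Glo luminescence detection.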

[19] = biological target: Estrogen receptor beta (Homo sapiens) (UniProt Q92731); assay: qHTS assay to identify small molecule agonists of the estrogen receptor beta (ER-beta) signaling pathway (AID 1259377; active = well fitted activation curve with a large enough effect in the signal ratio in the repeat runs, not every such curve was filed as active; the % refers to the signal ratio; also: potency is read from the fitted curve at half-maximal effect)
Summary of the method: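 qHTS in ER-beta-UAS-bla HEK293T cells: 6 hr settling, then 16 hr compound at 37C, then LiveBLAzer substrate 2 h at RT before fluorescence reading.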

[20] = biological target: Estrogen receptor beta (Homo sapiens) (UniProt Q92731); assay: qHTS assay to identify small molecule antagonists of the estrogen receptor beta (ER-beta) signaling pathway (AID 1259378; active = well fitted inhibition curve with a large enough effect in the signal ratio in the repeat runs, not every such curve was filed as active; the % refers to the signal ratio)
Summary of the method: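 ER-beta-UAS-bla HEK293T (GripTite) cells in 2% charcoal-stripped FBS medium were preincubated 6 hr at 37C, dosed with compound, then stimulated with 1 nM E2 (final) for 16 hr; beta-lactamase reporter read by B/G FRET fluorescence after 2 hr substrate loading.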

Measured: Potency

Sequence of Estrogen receptor (Homo sapiens) (P03372 whole entry, looked up): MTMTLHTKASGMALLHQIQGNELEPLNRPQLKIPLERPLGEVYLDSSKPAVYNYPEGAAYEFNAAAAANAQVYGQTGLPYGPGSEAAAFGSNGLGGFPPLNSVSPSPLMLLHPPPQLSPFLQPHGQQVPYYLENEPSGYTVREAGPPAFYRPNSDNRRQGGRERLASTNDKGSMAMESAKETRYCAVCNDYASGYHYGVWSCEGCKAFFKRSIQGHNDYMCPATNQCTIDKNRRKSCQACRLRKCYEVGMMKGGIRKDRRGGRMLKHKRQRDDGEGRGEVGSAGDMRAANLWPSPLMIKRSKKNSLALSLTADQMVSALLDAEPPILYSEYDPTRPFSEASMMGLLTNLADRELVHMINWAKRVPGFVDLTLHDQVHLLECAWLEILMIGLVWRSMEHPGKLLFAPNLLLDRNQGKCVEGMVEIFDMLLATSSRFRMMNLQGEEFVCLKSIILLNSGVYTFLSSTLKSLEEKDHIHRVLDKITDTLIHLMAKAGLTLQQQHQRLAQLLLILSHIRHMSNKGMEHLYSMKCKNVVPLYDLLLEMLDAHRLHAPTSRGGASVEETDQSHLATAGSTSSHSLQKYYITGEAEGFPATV
Sequence of Androgen receptor (Homo sapiens) (P10275 whole entry, looked up): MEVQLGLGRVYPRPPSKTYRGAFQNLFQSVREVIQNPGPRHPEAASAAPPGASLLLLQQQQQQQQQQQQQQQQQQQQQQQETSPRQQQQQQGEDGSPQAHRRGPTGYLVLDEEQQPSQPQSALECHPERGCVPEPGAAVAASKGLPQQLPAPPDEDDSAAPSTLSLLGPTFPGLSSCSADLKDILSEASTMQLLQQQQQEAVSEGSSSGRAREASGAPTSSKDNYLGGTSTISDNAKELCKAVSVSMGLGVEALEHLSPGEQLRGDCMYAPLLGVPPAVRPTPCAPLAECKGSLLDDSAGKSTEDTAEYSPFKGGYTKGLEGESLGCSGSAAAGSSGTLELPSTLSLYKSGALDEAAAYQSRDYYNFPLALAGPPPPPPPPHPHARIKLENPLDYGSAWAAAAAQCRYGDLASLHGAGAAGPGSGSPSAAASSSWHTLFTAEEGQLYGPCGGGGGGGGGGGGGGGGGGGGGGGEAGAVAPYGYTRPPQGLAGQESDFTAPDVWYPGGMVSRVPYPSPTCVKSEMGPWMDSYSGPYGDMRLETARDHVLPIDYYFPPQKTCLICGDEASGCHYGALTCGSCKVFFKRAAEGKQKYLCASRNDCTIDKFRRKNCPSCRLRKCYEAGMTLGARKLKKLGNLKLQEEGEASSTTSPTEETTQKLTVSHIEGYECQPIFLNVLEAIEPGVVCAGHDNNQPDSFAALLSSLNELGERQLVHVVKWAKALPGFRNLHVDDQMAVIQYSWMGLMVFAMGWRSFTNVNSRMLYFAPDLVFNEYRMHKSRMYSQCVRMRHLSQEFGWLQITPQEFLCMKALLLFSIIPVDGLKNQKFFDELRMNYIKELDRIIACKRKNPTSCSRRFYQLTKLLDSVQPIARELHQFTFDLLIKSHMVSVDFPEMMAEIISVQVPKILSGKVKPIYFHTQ
Sequence of Estrogen receptor beta (Homo sapiens) (Q92731 whole entry, looked up): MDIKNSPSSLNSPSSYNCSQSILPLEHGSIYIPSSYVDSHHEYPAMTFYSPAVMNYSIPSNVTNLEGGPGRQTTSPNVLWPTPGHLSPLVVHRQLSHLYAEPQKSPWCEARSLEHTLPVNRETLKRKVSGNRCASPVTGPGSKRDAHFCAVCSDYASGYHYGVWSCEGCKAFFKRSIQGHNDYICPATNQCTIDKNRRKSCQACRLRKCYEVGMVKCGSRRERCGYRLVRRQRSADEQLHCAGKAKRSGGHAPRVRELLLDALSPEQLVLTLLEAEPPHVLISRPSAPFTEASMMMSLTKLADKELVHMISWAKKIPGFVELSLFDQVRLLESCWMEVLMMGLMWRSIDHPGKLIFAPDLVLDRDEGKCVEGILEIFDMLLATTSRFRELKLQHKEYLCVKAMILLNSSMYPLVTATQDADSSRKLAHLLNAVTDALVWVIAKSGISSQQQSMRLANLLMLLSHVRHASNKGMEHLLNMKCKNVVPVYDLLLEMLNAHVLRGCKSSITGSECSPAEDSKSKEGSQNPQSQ

OC[C@@H](O)[C@H](O)[C@H](O)[C@@H](O)CO
inactive: [1] | [2] | [3] | [4] | [5] | [6] | [7] | [8] | [9] | [10] | [11] | [12] | [13] | [14] | [15]

O=C(O)c1cc(-c2ccccc2)nc2ccccc12
inactive: [1] | [2] | [3] | [16] | [5] | [7] | [8] | [9] | [10] | [17] | [11] | [12] | [13] | [15]
55.1 µM (active) and inactive: [18]

NCCNCCNCCNCCN
inactive: [1] | [2] | [3] | [16] | [5] | [6] | [7] | [8] | [9] | [10] | [19] | [20] | [11] | [12] | [18] | [13] | [15]

CC1(C)CC(N=C=O)CC(C)(CN=C=O)C1 (stereo unspecified)
inactive: [1] | [2] | [3] | [4] | [6] | [7] | [8] | [9] | [10] | [17] | [11] | [12] | [13] | [14] | [15]

Nc1nc2ncc(CNc3ccc(C(=O)N[C@@H](CCC(=O)O)C(=O)O)cc3)nc2c(=O)[nH]1
inactive: [1] | [2] | [3] | [16] | [5] | [6] | [7] | [8] | [9] | [10] | [17] | [19] | [20] | [11] | [12] | [18] | [13] | [15]

C=C(C)C(=O)OCCC[Si](OC)(OC)OC
inactive: [1] | [2] | [3] | [4] | [6] | [7] | [8] | [9] | [10] | [17] | [19] | [20] | [11] | [12] | [13] | [14] | [15]

CN(CCOc1ccc(CC2SC(=O)NC2=O)cc1)c1ccccn1 (stereo unspecified)
30.5 µM (active) and inactive: [6]
inactive: [1] | [2] | [3] | [4] | [5] | [7] | [8] | [9] | [10] | [17] | [19] | [20] | [11] | [13] | [14] | [15]

O=C(c1ccc(O)cc1)c1ccc(O)cc1O
inactive and 54.9 µM (active): [1]
active: [17] 55 µM | [19] 13.8 µM and 12.2 µM | [14] 15.5 µM and 13.7 µM
inactive: [2] | [3] | [4] | [7] | [8] | [9] | [10] | [11] | [12] | [13] | [15]

NC(=O)NNc1ccccc1
inactive: [1] | [2] | [3] | [5] | [6] | [7] | [8] | [9] | [10] | [17] | [19] | [20] | [11] | [12] | [13] | [15]

C=C1CC[C@H](O)CC1=C/C=C1\CCC[C@]2(C)[C@@H]([C@H](C)/C=C/[C@H](C)C(C)C)CC[C@@H]12
inactive: [1] | [2] | [3] | [5] | [6] | [7] | [8] | [10] | [19] | [11] | [15]
active: [12] 24.1 µM and 30.6 µM | [13] 42.9 µM

CCC(C)C=O (stereo unspecified)
4.32 µM (active) and inactive: [19]
1.09 µM (active) and inactive: [14]
inactive: [1] | [2] | [3] | [4] | [6] | [7] | [8] | [9] | [10] | [20] | [11] | [12] | [13] | [15]

O=C1CCCCC1
inactive: [1] | [2] | [16] | [4] | [6] | [7] | [8] | [9] | [10] | [17] | [19] | [20] | [11] | [12] | [18] | [13] | [14]

Nc1cc(-c2ccncc2)c[nH]c1=O
inactive: [1] | [2] | [16] | [4] | [5] | [6] | [7] | [8] | [9] | [10] | [17] | [19] | [20] | [11] | [12] | [18] | [13] | [14] | [15]

Cc1cc(NS(=O)(=O)c2ccc(N)cc2)no1
inactive: [1] | [2] | [3] | [5] | [6] | [7] | [8] | [9] | [10] | [17] | [19] | [11] | [12] | [13] | [15]

CC#C[C@]1(O)CC[C@H]2[C@@H]3CCC4=CC(=O)CCC4=C3[C@@H](c3ccc(N(C)C)cc3)C[C@@]21C
inactive: [1] | [2] | [3] | [5] | [6] | [7] | [8] | [9] | [10] | [19] | [11] | [13] | [14] | [15]

C=CC(=O)OCCCCCCCC(C)C
inactive: [1] | [2] | [16] | [4] | [6] | [7] | [8] | [9] | [10] | [19] | [20] | [11] | [12] | [18] | [13] | [14] | [15]
